The results in this text go back to PubChem BioAssay (NCI).

Structures are written as SMILES. The panel holds about 83,000 compounds, 20% with a hit somewhere; the sample as a whole holds those more often.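 Percent growth is the endpoint: 0 to 100 indicates growth inhibition (40 means 60% inhibition), 0 means no net growth, and negative values indicate cell death.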 Unmarked numbers belong to inactive results. Active and inactive are the calls of the source. The calls were made as follows: active = growth percent below 10; inactive = the rest.

Test in all cases: NCI-60 one-dose screen, 48 h (100 = growth as untreated, 0 = no growth, -100 = all killed)
The test system of one test is SK-MEL-2 melanoma. Particulars: 10 µM unless noted.
The next test has as its system EKVX NSCLC. Particulars: 10 µM unless noted.
For another test, the system named is SN12C renal. Conditions: 10 µM unless noted.
Another test deals with UO-31 renal. Conditions: 10 µM unless noted.
The subject of a further test is TK-10 renal. Particulars: 10 µM unless noted.
A further test has as its system ACHN renal. Particulars: 10 µM unless noted.
The next test concerns A498 renal. Conditions: 10 µM.
The next test deals with HL-60(TB) leukemia. Conditions: 10 µM unless noted.
The subject of the next test is CCRF-CEM leukemia. Particulars: 10 µM unless noted.

`CCOC(=O)[C@@H](C)C[C@H](Cc1ccccc1)NC(=O)c1csc([C@@H](C[C@H](C(C)C)N(C)C(=O)[C@H](CCC(C)C)NC(=O)[C@H]2CCCCN2C)OC(C)=O)n1`: the growth in the test on SK-MEL-2 melanoma is 28.1%; in the test with EKVX NSCLC, 45.6%; with SN12C renal it was 18.9%; with UO-31 renal, 20.6%; in the test on TK-10 renal, -5.17% (active); in the test on ACHN renal, 9.24% (active). The growth in the test with A498 renal was -11.5% (active); in the test on HL-60(TB) leukemia, -32.3% (active); in the test with CCRF-CEM leukemia, 9.03% (active).
On to `CCCC[C@H](NC(=O)[C@H]1CCCN1C)C(=O)N(C)[C@H](C[C@@H](OC(C)=O)c1nc(C(=O)N[C@@H](Cc2ccccc2)C[C@H](C)C(=O)OCC)cs1)C(C)C`, for which the growth is 52% with SK-MEL-2 melanoma; 41.3% with EKVX NSCLC; 23.6% in the test on SN12C renal; 40.2% in the test on UO-31 renal; 16.4% with TK-10 renal; 17.5% in the test with ACHN renal. In addition, the values for the growth in the test on A498 renal, in the test with HL-60(TB) leukemia and in the test on CCRF-CEM leukemia were -11.7% (active), -28.7% (active) and 11.1%, respectively.
Turning to `CN1CCC(c2c[nH]c3ccccc23)C1` (stereo not drawn), the growth was 87.5% in the test with SK-MEL-2 melanoma; 98.1% in the test on EKVX NSCLC; 124% in the test with SN12C renal; 69.1% with UO-31 renal; 154% with TK-10 renal; 96.2% in the test with ACHN renal. For the same compound, the growth is 113% with A498 renal, 104% in the test with HL-60(TB) leukemia and 98.7% in the test with CCRF-CEM leukemia.
With `CCOP(=O)(NC[C@H]1O[C@](O)(CO)[C@@H](O)[C@@H]1O)OCC`, the growth with SK-MEL-2 melanoma is 98.4%; in the test with EKVX NSCLC it was 91.4%; in the test on SN12C renal it was 100%; in the test with UO-31 renal, 69.9%; in the test on TK-10 renal it was 97.2%; in the test with ACHN renal, 103%. Moreover, the figures for the growth with A498 renal, in the test on HL-60(TB) leukemia and with CCRF-CEM leukemia were 99.9%, 101% and 101%, respectively.
For the compound `CC1[C@H](C)OC(=O)CC(O)CC(O)CC(O)CCC(O)C(O)C[C@]2(O)CC(O)C(C(=O)O)C(CC(OC3O[C@H](C)[C@@H](O)[C@H](N)[C@@H]3O)/C=C/C=C/C=C/C=C/CC/C=C/C=C/[C@H](C)[C@H]1O)O2` (stereo partly drawn), the growth was 134% in the test on SK-MEL-2 melanoma; 104% in the test with EKVX NSCLC; 98.5% with SN12C renal; 93.2% in the test on UO-31 renal; 123% in the test with TK-10 renal; 90.8% with ACHN renal. Also, the growth in the test with A498 renal was 114%; with HL-60(TB) leukemia, 110%; in the test with CCRF-CEM leukemia, 90.6%.
Turning to `C#C[C@]1(OC(=O)CCCCCC)CC[C@H]2[C@@H]3CCC4=CC(=O)CC[C@@H]4[C@H]3CC[C@@]21C`, the growth in the test with SK-MEL-2 melanoma was 55.1%; in the test on EKVX NSCLC, 55.6%; in the test on SN12C renal, 47.3%; with UO-31 renal, 54.7%; in the test on TK-10 renal, 54.7%; in the test with ACHN renal, 54.2%. In addition, the growth is 80.5% in the test on A498 renal, 4.53% (active) in the test on HL-60(TB) leukemia and 41.2% in the test on CCRF-CEM leukemia.
For the compound `O=C(N/N=C/c1ccc(N(CCCl)CCCl)cc1)c1cccc2ccccc12`, the growth is 81.2% in the test with SK-MEL-2 melanoma; 85.2% in the test with EKVX NSCLC; 73.8% with SN12C renal; 78.7% in the test with UO-31 renal; 87.7% with TK-10 renal; 80.7% in the test with ACHN renal. The growth in the test with A498 renal was -9.28% (active); in the test on HL-60(TB) leukemia it was 29.5%; in the test with CCRF-CEM leukemia it was 56.6%.
As to `CC(=O)O[C@H](C[C@H](C(C)C)N(C)C(=O)[C@@H](NC(=O)[C@H]1CCCCN1C)C(C)C)c1nc(C(=O)NC2CCC(C(=O)O)CC2)cs1` (stereo partly drawn), the growth with SK-MEL-2 melanoma was 37.4%; in the test with EKVX NSCLC, 57.8%; in the test on SN12C renal, 13.4%; with UO-31 renal, 76.4%; in the test with TK-10 renal, 73.8%; in the test with ACHN renal, 86.8%. For the same compound, the values for the growth with A498 renal, with HL-60(TB) leukemia and in the test on CCRF-CEM leukemia were 35.8%, -22.2% (active) and 12.8%, respectively.
`Clc1ccc2nnnn2n1`: the growth is -12.1% (active) in the test with SK-MEL-2 melanoma; 90% with EKVX NSCLC; 51.2% with SN12C renal; 5.04% (active) in the test with UO-31 renal; 37.5% in the test on TK-10 renal; 43% in the test with ACHN renal. In addition, the growth with A498 renal was 78.7%; with HL-60(TB) leukemia, -25.8% (active); in the test with CCRF-CEM leukemia, 19.6%.
On to `COC(=O)[C@@H](C)C[C@H](Cc1ccccc1)NC(=O)c1nc([C@@H](C[C@H](C(C)C)N(C)C(=O)[C@@H](NC(=O)[C@H]2CCCCN2C)C(C)C)OC(C)=O)sc1C`, for which the growth in the test on SK-MEL-2 melanoma was 26.5%; in the test with EKVX NSCLC, 33.9%; with SN12C renal it was 18.3%; in the test on UO-31 renal it was 44.5%; in the test with TK-10 renal, 31.1%; with ACHN renal it was 24.5%. For the same compound, the growth in the test on A498 renal was -19.3% (active); in the test on HL-60(TB) leukemia, -43.5% (active); with CCRF-CEM leukemia, 7.82% (active).
On to `CC12CCC3C(CCC4Cc5[nH]c6ccccc6c5CC43C)C1CCC2O` (stereo not drawn), for which the growth with SK-MEL-2 melanoma is 67.2%; in the test on EKVX NSCLC, 56.8%; in the test on SN12C renal it was 42.8%; with UO-31 renal, 56.9%; with TK-10 renal it was 57.3%; with ACHN renal it was 48.3%. The growth is 31.8% with A498 renal, -32.9% (active) in the test with HL-60(TB) leukemia and 8.61% (active) with CCRF-CEM leukemia.
For `COC(=O)C12CC(NC(=O)c3csc([C@@H](C[C@H](C(C)C)N(C)C(=O)[C@@H](NC(=O)[C@H]4CCCCN4C)C(C)C)OC(C)=O)n3)(C1)C2`, the growth in the test on SK-MEL-2 melanoma is 28.5%; with EKVX NSCLC, 44%; in the test with SN12C renal, 24.5%; in the test on UO-31 renal, 44.4%; with TK-10 renal it was 56.5%; with ACHN renal it was 22.9%. Further, the growth with A498 renal is -1.32% (active); in the test on HL-60(TB) leukemia, -38.9% (active); in the test on CCRF-CEM leukemia, 8.23% (active).
